Results on 30 compounds are retold here after the supplement of paper PMC4840960.

In assay [1] the test system is E18 rat cortical neuron-glia co-culture. The assay can be described thus: fiber score / MBP score (myelination specific beyond OL differentiation) (ratio); higher = more myelination-specific MBP alignment. As to conditions: 1 µM; treatment time: 8 days (DIV5-DIV13). In a few lines:
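Reported values are fiber score (continuous MBP fiber length per Olig2+ nucleus) divided by MBP score (thresholded MBP area × intensity per Olig2+ nucleus). They come from primary E18 rat cortical co-cultures treated with library compounds at 1 or 5 µM in myelination medium from DIV5 to DIV13, then fixed in 4 % paraformaldehyde, immunostained for MBP and Olig2 with DAPI, and analysed over four 10X fields per well in duplicate wells.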

Assay [2] shares this test system. The assay can be described thus: myelination (MBP fiber length per Olig2+ nucleus), % of 1 µM DAPT response (DMSO = 0) (% of DAPT); higher = more myelination, active = 50 or more. As to conditions: treatment time: 8 days (DIV5-DIV13). In a few lines:
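Rat cortical co-cultures from E18 tissue were dissociated with papain and plated at 20,000 cells/well on 96-well plates coated with poly-d-lysine/laminin. From DIV5 to DIV13, library compounds were added at 1 or 5 µM in myelination medium. After fixation in 4 % paraformaldehyde, cultures were immunostained for MBP and Olig2 and counterstained with DAPI, and four 10X fields were analysed in each of duplicate wells. The myelination value is the length of continuous straight MBP fibers per Olig2+ nucleus, normalised so that 0.1 % DMSO is 0 and a 1 µM positive control is 100.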

Counter-ions that a name gives are not always drawn. ± gives the standard deviation of the averaged measurements.

Consider `O=c1c(O[C@@H]2O[C@H](CO)[C@H](O)[C@H](O)[C@H]2O)c(-c2ccc(O)c(O)c2)oc2cc(O)cc(O)c12` [Hyperoside], for which the “fiber score / MBP score” value in assay [1] was found to be 0.853. Besides, the myelination in assay [2] (1 µM) is -69.1 (inactive).
For `CC(C)c1ccc2c(c1)c(SC(C)(C)C)c(CC(C)(C)C(=O)O)n2Cc1ccc(Cl)cc1`, in assay [1], the “fiber score / MBP score” value was 1.1. The figures for the myelination in assay [2] (1 µM) and in assay [2] (5 µM) were -5.83 (inactive) and < -35.1 (inactive), respectively.
As to `CC1(C)O[C@@H]2C[C@H]3[C@@H]4CCC5=CC(=O)C=C[C@]5(C)[C@@]4(F)[C@@H](O)C[C@]3(C)[C@]2(C(=O)CO)O1` [Azmacort], the “fiber score / MBP score” value in assay [1] worked out at 0.687. Also, the myelination in assay [2] (1 µM) was -5.49 (inactive).
As for `COc1cccc2c1C(=O)c1c(O)c3c(c(O)c1C2=O)C[C@@](O)(C(=O)CO)C[C@@H]3O[C@H]1C[C@H](N)[C@H](O)[C@H](C)O1` [Doxorubicin], the myelination in assay [2] (5 µM) was < -69.3 (inactive).
For the compound `CSc1ccc2c(c1)N(CCC1CCCCN1C)c1ccccc1S2` (stereo not given) [Thioridazine], the “fiber score / MBP score” value in assay [1] came out at 0.479. Moreover, the myelination is -11.4 (inactive) in assay [2] (1 µM) and < -29.5 (inactive) in assay [2] (5 µM).
The matching figures for `C[C@@H]1CN(CCCn2c3ccccc3c3ccccc32)C[C@H](C)N1` [Rimcazole]: 0.507, -12.2 (inactive) and < -33.5 (inactive).
`c1ccc(CC2=NCCN2)cc1` [Tolazoline]: the “fiber score / MBP score” value in assay [1] came to 0.396. Besides, in assay [2] (1 µM), the myelination was -13.6 (inactive).
Turning to `CN1CCN(CCCN2c3ccccc3Sc3ccc(C(F)(F)F)cc32)CC1` [Trifluoperazine], the “fiber score / MBP score” value in assay [1] was found to be 0.177. For the same compound, the myelination in assay [2] (1 µM) is -80.1 (inactive).
`CN(C)CCOc1ccc(/C(=C(/CCCl)c2ccccc2)c2ccccc2)cc1` [Toremifene]: the “fiber score / MBP score” value in assay [1] was determined as 0.889. In addition, the myelination in assay [2] (1 µM) is 3.19 (inactive).
For `CCN(CC)C(=S)SSC(=S)N(CC)CC` [Disulfiram] the same measures were 1.15 and 148.
On to `O=C(NCC1CCCCN1)c1cc(OCC(F)(F)F)ccc1OCC(F)(F)F` (stereo not given) [Flecainide], for which the myelination in assay [2] (5 µM) was < -49.1 (inactive).
Regarding `CN(C/C=C/C#CC(C)(C)C)Cc1cccc2ccccc12` [Terbinafine], the “fiber score / MBP score” value in assay [1] came to 0.788. In addition, the myelination in assay [2] (1 µM) is -6.59 (inactive).
For the compound `Cc1cccc(CN2CCN(C(c3ccccc3)c3ccc(Cl)cc3)CC2)c1` (stereo not given) [Meclizine], the “fiber score / MBP score” value in assay [1] amounted to 0.439. Further, the myelination in assay [2] (1 µM) is -29.8 (inactive); in assay [2] (5 µM), < -51.3 (inactive).
Take `CCOC(=O)C1=C(COCCN)NC(C)=C(C(=O)OC)C1c1ccccc1Cl` (stereo not given) [Amlodipine]: the “fiber score / MBP score” value in assay [1] was 0.613. Besides, the myelination in assay [2] (1 µM) was -4.57 (inactive).
Turning to `CC(C)(C)NC(=O)[C@@H]1C[C@@H]2CCCC[C@@H]2CN1C[C@@H](O)[C@H](Cc1ccccc1)NC(=O)[C@H](CC(N)=O)NC(=O)c1ccc2ccccc2n1` [Saquinavir], in assay [1], the “fiber score / MBP score” value was 0.889. Also, the myelination in assay [2] (1 µM) was 3.19 (inactive); in assay [2] (5 µM), < -37.3 (inactive).
Take `CC=CC(=O)N(CC)c1ccccc1C` [Crotamiton]: the “fiber score / MBP score” value in assay [1] was 0.609. In assay [2] (1 µM), the myelination is -16.8 (inactive).
For the compound `CNCCC(Oc1ccc(C(F)(F)F)cc1)c1ccccc1` (stereo not given) [Fluoxetine hydrochloride], the “fiber score / MBP score” value in assay [1] stood at 0.807. The myelination in assay [2] (1 µM) was -1.16 (inactive).
Consider `Clc1ccc(COC(Cn2ccnc2)c2ccc(Cl)cc2Cl)c(Cl)c1` (stereo not given) [Miconazole], for which, in assay [1], the “fiber score / MBP score” value worked out at 0.482. For the same compound, the myelination in assay [2] (1 µM) is -12.3 (inactive).
For `C[C@@H]1C[C@H]2[C@@H]3CCC4=CC(=O)C=C[C@]4(C)[C@@]3(F)[C@@H](O)C[C@]2(C)[C@@]1(O)C(=O)CO` [Dexamethasone], in assay [1], the “fiber score / MBP score” value amounted to 0.824. Besides, the myelination in assay [2] (1 µM) was -36.6 (inactive); in assay [2] (5 µM), < -84.9 (inactive).
In the case of `CCc1c2c(nc3ccc(OC(=O)N4CCC(N5CCCCC5)CC4)cc13)-c1cc3c(c(=O)n1C2)COC(=O)[C@]3(O)CC` [Irinotecan], the “fiber score / MBP score” value in assay [1] amounted to 2.03. The myelination in assay [2] (1 µM) is 255 (active).
For `CC[C@H]1OC(=O)[C@H](C)C(=O)[C@H](C)[C@@H](O[C@@H]2O[C@H](C)C[C@H](N(C)C)[C@H]2O)[C@](C)(OC)C[C@@H](C)C(=O)[C@H](C)[C@H]2N(CCCCn3cnc(-c4cccnc4)c3)C(=O)O[C@]12C` [Telithromycin] the same measures were 0.819 and -3.78 (inactive).
Take `Nc1nc(O)c2ncn(CCC(CO)CO)c2n1` [Penciclovir]: the “fiber score / MBP score” value in assay [1] was determined as 0.784. Further, the results for the myelination in assay [2] (1 µM) and in assay [2] (5 µM) were 3 (inactive) and < -37.3 (inactive), respectively.
Take `C=C(CC)C(=O)c1ccc(OCC(=O)O)c(Cl)c1Cl` [Ethacrynic Acid]: the “fiber score / MBP score” value in assay [1] is 2.03. Moreover, in assay [2] (1 µM), the myelination was 32.2 (inactive).
As to `CS(=O)(=O)c1ccc(-c2cc(Br)sc2-c2ccc(F)cc2)cc1`, the “fiber score / MBP score” value in assay [1] is 0.92. In assay [2] (1 µM), the myelination is 8.65 (inactive).
The matching figures for `NNCCc1ccccc1` [Phenelzine]: 0.849 ± 0.21 and -25.5 (inactive).
As to `Clc1ccc(CO/N=C(\Cn2ccnc2)c2ccc(Cl)cc2Cl)c(Cl)c1` [Oxiconazole], the “fiber score / MBP score” value in assay [1] came out at 0.501. Besides, the myelination in assay [2] (1 µM) was -25.1 (inactive).
For `CC#C[C@]1(O)CC[C@H]2[C@@H]3CCC4=CC(=O)CCC4=C3[C@@H](c3ccc(N(C)C)cc3)C[C@@]21C` [Mifepristone] the same measures were 0.755 and -23 (inactive).
The matching figures for `O=c1c(-c2ccccc2)c1-c1ccccc1` [Diphenylcyclopropenone]: 0.809 and -43.4 (inactive).
For `Cc1cccc(C)c1NC(=O)C(C)N` (stereo not given) [Tocainide] the same measures were 0.776 and -15 (inactive).
Turning to `COC(=O)C1=C(C)NC(C)=C(C(=O)OCC(C)C)C1c1ccccc1[N+](=O)[O-]` (stereo not given) [Nisoldipine], in assay [1], the “fiber score / MBP score” value was determined as 0.773. In addition, in assay [2] (1 µM), the myelination is -11.1 (inactive).
